{"source": "PubChem BioAssay (EPA / NIEHS)", "note": "Results filed as inconclusive are left out. Active and inactive are the calls of the source. How the source made its calls: active means hit-call score of the fitted dose curve at least 0.9, where 1 is the maximum; inconclusive means response in the unintended direction; inactive means score below 0.9.", "data": [{"assay": "Tanguay_ZF_120hpf_NC_legacy: (Legacy) Oregon State University Tanguay Lab 120 Hour Post-fertilization zebrafish Assay for Notochord and Tail Malformation (AID 2283656)", "protocol": "Tanguay_ZF_120hpf_legacy is a whole embryo, multiplexed endpoint assay using zebrafish larvae exposed for 120 hours post fertilization on a 96-well plate.Tanguay_ZF_120hpf_NC_legacy is one of one assay component(s) measured or calculated from the Tanguay_ZF_120hpf_legacy assay. It is designed to make measurements of zebrafish development as detected with brightfield microscopy of developing zebrafish embryos.Data from the assay component Tanguay_ZF_120hpf_NC_legacy was analyzed into 1 assay endpoints. This assay endpoint, Tanguay_ZF_120hpf_NC_legacy, was analyzed in the positive analysis fitting direction relative to DMSO as the negative control and baseline of activity. Using a type of morphology reporter, gain-of-signal activity can be used to understand changes in developmentals as they relate to the whole embryo. To generalize the intended target to other relatable targets, this assay endpoint is annotated to the zebrafish development intended target family, where the subfamily is embryonic notochord morphogenesis.\nZebrafish husbandry: Tropical 5D wild-type adult zebrafish were housed in at an approximate density of 1000 per 100 gallon tank at the Sinnhuber Aquatic Research Laboratory, Oregon State University, Corvallis, OR. Each tank was kept at standard laboratory conditions of 28C on a 14-h light/10-h dark photoperiod in fish water consisting of reverse osmosis water supplemented with a commercially available salt (Instant Ocean). Spawning funnels were placed into the tanks the night prior, and embryos were collected and staged. To increase bioavailability, the chorion was enzymatically removed using pronase (63.6mg/ml, >/= 3.5U/mg, Sigma-Aldrich: P5147) at 4 hours post fertilization (hpf) using a custom automated dechorionator.Chemical exposures: Six hpf dechorionated embryos were placed 1 embryo per well in a 96-well plate prefilled with 90 ul of EM using automated embryo placement systems (AEPS). Ten microliters of each row of dilution plate 2 was added to 2 exposure plates. The final DMSO concentration used was 0.64% (vol/vol). Thirty-two embryos were also exposed to 5uM trimethyltin chloride (positive control). Plates were sealed to prevent evaporation and foil covered to reduce light exposure and kept in a 28C incubator. Embryos were statically exposed until 120 hpf. At 24 hpf, embryos were assessed for photomotor response using a custom photomotor response analysis tool (PRAT) and for developmental toxicity endpoints (MO24: mortality at 24 hpf, DP: developmental progression, SM: spontaneous movement, and NC: notochord distortion). At 120 hpf, locomotor activity was measured using Viewpoint Zebralab and assessed for 18 endpoints. Zebrafish acquisition and analysis program (ZAAP), a custom program designed to inventory, acquire, and manage zebrafish data, was used to collect developmental endpoints as either present or absent (i.e., binary responses were recorded). If mortality occurred for an embryo (at either 24 or 120 hpf), the non-mortality endpoints were not measured.", "values": [{"smiles": "Cc1cc(C)c(O)c(C)c1", "outcome": "inactive"}, {"smiles": "COC(=O)CCCCC(=O)OC", "outcome": "inactive"}, {"smiles": "O=C(O)c1ccccc1C(c1ccc(O)cc1)c1ccc(O)cc1", "outcome": "inactive"}, {"smiles": "ClC1=C(Cl)C(Cl)(Cl)C(Cl)=C1Cl", "outcome": "inactive"}, {"smiles": "CC(O)CO", "note": "(stereo not given)", "outcome": "inactive"}, {"smiles": "CC(=O)CC(C)(C)O", "outcome": "inactive"}, {"smiles": "CCOC(=O)CC(O)(CC(=O)OCC)C(=O)OCC", "outcome": "inactive"}, {"smiles": "CCCCCCCCC(=O)O", "outcome": "inactive"}, {"smiles": "O=[N+]([O-])c1ccc(O)cc1", "outcome": "inactive"}, {"smiles": "Nc1cccc2c(N)cccc12", "outcome": "inactive"}, {"smiles": "CC(C)CCCCCCOC(=O)CCCCC(=O)OCCCCCCC(C)C", "outcome": "inactive"}, {"smiles": "COCC(C)OCC(C)O", "note": "(stereo not given)", "outcome": "inactive"}, {"smiles": "CC[C@H](c1ccc(O)cc1)[C@@H](CC)c1ccc(O)cc1", "outcome": "inactive"}, {"smiles": "CC(=O)NC1(c2cccc(F)c2)CCN(CC[C@@]2(c3ccc(Cl)c(Cl)c3)CN(c3ccccc3)C(=O)CO2)CC1", "outcome": "inactive"}, {"smiles": "NC(=O)N(O)[C@@H]1C=C[C@H](Oc2cccc(Oc3ccc(F)cc3)c2)C1", "outcome": "inactive"}, {"smiles": "CC#C[C@]1(O)CC[C@H]2[C@@H]3CCC4=CC(=O)CCC4=C3[C@@H](c3ccc(N(C)C)cc3)C[C@@]21C", "outcome": "inactive"}, {"smiles": "OC1CCCCC1", "outcome": "inactive"}, {"smiles": "C[C@@H]1C[C@H]2[C@@H]3CCC4=CC(=O)C=C[C@]4(C)[C@@]3(F)[C@@H](O)C[C@]2(C)[C@@]1(O)C(=O)COP(=O)(O)O", "outcome": "inactive"}, {"smiles": "CCCCOCCO", "outcome": "inactive"}, {"smiles": "CCc1nn(C2CCCCC2)c2cc(C3(C#N)CCC(C(=O)O)CC3)ccc12", "note": "(stereo not given)", "outcome": "inactive"}, {"smiles": "CC[C@H](C)[C@@H](C(=O)O)n1sc2ccccc2c1=O", "outcome": "inactive"}, {"smiles": "O=c1c(-c2ccc(O)cc2)coc2cc(O)ccc12", "outcome": "inactive"}, {"smiles": "CC1=C(/C=C/C(C)=C/C=C/C(C)=C/C(=O)O)C(C)(C)CCC1", "AC50": "272 nM (active)"}, {"smiles": "OCCC(F)(F)C(F)(F)C(F)(F)C(F)(F)C(F)(F)C(F)(F)C(F)(F)C(F)(F)F", "outcome": "inactive"}, {"smiles": "Oc1cc2ccccc2c2ccccc12", "outcome": "inactive"}, {"smiles": "CCN(CC)CCNc1ccc(CNC=O)c2sc3ccc(OC)cc3c(=O)c12", "outcome": "inactive"}, {"smiles": "O=C(O)Cc1cc(I)c(Oc2cc(I)c(O)c(I)c2)c(I)c1", "outcome": "inactive"}, {"smiles": "CCCCCCCCOC(=O)CCCCCCCCC(=O)OCCCCCCCC", "outcome": "inactive"}, {"smiles": "CN1CCC[C@H]1c1cccnc1", "outcome": "inactive"}, {"smiles": "NC(=O)N1C(=O)C(C(=O)c2cc(Cl)cs2)c2cc(F)c(Cl)cc21", "note": "(stereo not given)", "outcome": "inactive"}, {"smiles": "CCC(C)(C)C1CCC(O)CC1", "note": "(stereo not given)", "outcome": "inactive"}, {"smiles": "CCc1ccc(CCOc2ccc(CC3SC(=O)NC3=O)cc2)nc1", "note": "(stereo not given)", "outcome": "inactive"}, {"smiles": "CCCCC(CC)COC(=O)CCCCC(=O)OCC(CC)CCCC", "note": "(stereo not given)", "outcome": "inactive"}, {"smiles": "CC(C)(C)c1cc(C(C)(C)C)c(O)c(C(C)(C)C)c1", "outcome": "inactive"}, {"smiles": "CCCOC(=O)c1ccc(O)cc1", "outcome": "inactive"}, {"smiles": "CCCCCCCCCCCCc1ccccc1S(=O)(=O)O", "outcome": "inactive"}, {"smiles": "CCCCC(CC)COC(=O)CCCCC(=O)OCc1ccccc1", "note": "(stereo not given)", "outcome": "inactive"}, {"smiles": "C=C(C)C(=O)OCCC(F)(F)C(F)(F)C(F)(F)C(F)(F)C(F)(F)C(F)(F)F", "outcome": "inactive"}, {"smiles": "Oc1cccc(O)c1", "outcome": "inactive"}, {"smiles": "C#C[C@]1(O)CC[C@H]2[C@@H]3CCC4=CC(=O)CC[C@@H]4[C@H]3CC[C@@]21C", "outcome": "inactive"}]}]}
